Experimental data from PubChem BioAssay (NCI).
About 83,000 compounds went through this panel and 20% of them were active in at least one assay; those are over-represented in the sample as a whole.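 Cell lines were cultured in 96-well plates, exposed to a single compound concentration, and assessed for percent growth 48 hours later.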 Unmarked numbers belong to inactive results. Activity calls are given as the source filed them. How the source made its calls: active means growth percent below 10; inactive means the rest.

What was measured:
Experiment in all cases: NCI-60 one-dose screen, 48 h (100 = growth as untreated, 0 = no growth, -100 = all killed)
Conditions in all cases: 10 µM unless noted
NCI-H23 lung = test system: NCI-H23 lung
NCI-H226 lung = test system: NCI-H226 lung
NCI-H322M lung = test system: NCI-H322M lung
HOP-62 NSCLC = test system: HOP-62 NSCLC
NCI-H460 lung = test system: NCI-H460 lung
HOP-92 NSCLC = test system: HOP-92 NSCLC
NCI-H522 lung = test system: NCI-H522 lung
A549/ATCC NSCLC = test system: A549/ATCC NSCLC
786-0 renal = test system: 786-0 renal
COLO 205 colon = test system: COLO 205 colon
DU-145 prostate = test system: DU-145 prostate
K-562 leukemia = test system: K-562 leukemia
MALME-3M melanoma = test system: MALME-3M melanoma
MDA-MB-231 breast = test system: MDA-MB-231 breast
RXF 393 renal = test system: RXF 393 renal
SF-268 CNS = test system: SF-268 CNS
SF-295 CNS = test system: SF-295 CNS
SF-539 CNS = test system: SF-539 CNS
UACC-257 melanoma = test system: UACC-257 melanoma
M14 melanoma = test system: M14 melanoma

Structure (SMILES) | growth (NCI-H23 lung) | growth (NCI-H226 lung) | growth (NCI-H322M lung) | growth (HOP-62 NSCLC) | growth (NCI-H460 lung) | growth (HOP-92 NSCLC) | growth (NCI-H522 lung) | growth (A549/ATCC NSCLC) | growth (786-0 renal) | growth (COLO 205 colon) | growth (DU-145 prostate) | growth (K-562 leukemia) | growth (MALME-3M melanoma) | growth (MDA-MB-231 breast) | growth (RXF 393 renal) | growth (SF-268 CNS) | growth (SF-295 CNS) | growth (SF-539 CNS) | growth (UACC-257 melanoma) | growth (M14 melanoma)
Cc1ccc(C2CC(c3ccc(Nc4nc(NCCO)nc(NCCO)n4)cc3)=NN2c2ccc(Cl)cc2)cc1 (stereo not given) | 71.8% | 101% | 51.3% | 67.6% | 26.6% | 88.6% | 67% | 48.1% | 23.7% | 70.3% | 62.6% | 14.9% | 67.3% | 66.9% | -12.6% (active) | 56.8% | 30.3% | 39% | 75.1% | 61.4%
COc1cc2c(Nc3ccc(NC(=O)Nc4ccc(Cl)c(C(F)(F)F)c4)c(Cl)c3)ncnc2cc1OCCCN1CCN(C)CC1 | 17.2% | 73.9% | 11.3% | -15% (active) | -70.4% (active) | 27% | -60.4% (active) | 20.8% | 6.31% (active) | -43.2% (active) | 2.84% (active) | -61% (active) | -50.8% (active) | -60.2% (active) | -40.5% (active) | 20.2% | -67.3% (active) | -77.9% (active) | 54.6% | 0.0561% (active)
COc1ccc(-c2cc(C(=O)N3N=C(c4ccc(N)cc4)CC3c3ccc(OC)cc3)c3cc(OC)ccc3n2)cc1 (stereo not given) | 48.6% | 94.9% | 93.3% | 60.1% | 85.4% | 56% | 29.5% | 76.6% | 18.9% | 96.3% | 80.2% | 11.8% | 71.3% | 73.6% | 68.2% | 54.9% | 64.1% | 34% | 60.8% | 38.4%
COc1ccc2nc(-c3ccc(Cl)cc3)cc(C(=O)N3N=C(c4ccc(N)cc4)CC3c3ccccc3)c2c1 (stereo not given) | 62% | 63.8% | 54% | 42.5% | 25.5% | 58.9% | 34.7% | 46.9% | 31.8% | 42.3% | 55% | 17.5% | 62.5% | 83.8% | 35.3% | 48.3% | 24.2% | 43.4% | 67.1% | 38.9%
COc1ccc2c(c1)C1(C(=O)N2)C(C#N)=C(c2ccccc2)Nc2c1c(-c1ccccc1)nn2-c1ccccc1 (stereo not given) | 51.1% | 101% | 60.4% | 66.9% | -26.1% (active) | 55.6% | 85.9% | 36.3% | 62.4% | 60.1% | 49.8% | 70.4% | 63.8% | 45.1% | 64.2% | 52.1% | 69.7% | -3.82% (active) | 87.9% | 72.2%
Cc1cccc(NC(=O)c2sc3nc4c(cc3c2N)CN(Cc2ccccc2)CC4)c1C | 51.3% | 60% | 40.4% | 32.3% | 12.5% | 35.2% | 11.3% | 31.1% | 31.9% | -0.373% (active) | 0.783% (active) | 13.1% | 53.5% | 45.2% | 16.9% | 41.4% | 27.6% | 19.8% | 87.9% | 4.27% (active)
O=C(CCc1nnco1)c1nc2ccc([N+](=O)[O-])cc2[nH]1 | 86.3% | 99.4% | 99.1% | 113% | 108% | 119% | 101% | 100% | 111% | 121% | 107% | 113% | 105% | 90.5% | 117% | 102% | 102% | 104% | 112% | 103%
COc1ccc(NC(=O)c2ccc(Nc3ncnc4[nH]c(C)c(C)c34)cc2)cc1 | 102% | 106% | 101% | 108% | 98.4% | 111% | 97.4% | 94.8% | 101% | 115% | 107% | 105% | 114% | 104% | 105% | 91.4% | 96.6% | 97.5% | 101% | 110%
O=C1CC23OC4ON=C(Br)C4C2C(O)c2ccccc2N13 (stereo not given) | 87.9% | 97.7% | 96.8% | 106% | 106% | 107% | 79.6% | 103% | 101% | 125% | 105% | 110% | 79.9% | 98.8% | 115% | 95.1% | 109% | 107% | 103% | 92.4%
CN(C)[C@@H]1C(=O)C(C(N)=O)=C(O)[C@@]2(O)C(=O)C3=C(O)c4c(O)cc(CN5CCc6ccccc6C5)c(Cl)c4C[C@H]3C[C@@H]12 | -73.8% (active) | -70.8% (active) | -87.2% (active) | -85.4% (active) | -68.7% (active) | -82.8% (active) | -79.3% (active) | -85.4% (active) | -83.8% (active) | -78.3% (active) | -92.2% (active) | -73.6% (active) | -52.5% (active) | -74.4% (active) | -82.2% (active) | -74.9% (active) | -88.9% (active) | -84.6% (active) | -62% (active) | -71.2% (active)
COc1ccc2[nH]c(=O)c(/C=C/C(=O)c3ccccc3OC)cc2c1 | 21.3% | 38.9% | 18.3% | 8.67% (active) | 1.79% (active) | -12% (active) | 3.93% (active) | 10.4% | 8.21% (active) | 20.4% | 10.8% | 4.24% (active) | 38.6% | 0.317% (active) | -7.9% (active) | 9.36% (active) | 8.29% (active) | -10% (active) | 37.6% | 13.8%
COc1ccc(/C=C(/C(=O)N2CCCC2)c2cc(OC)c(OC)c(OC)c2)cc1 | 34% | 69.2% | 45.7% | 29.3% | 13.6% | 47.9% | 26.3% | 36.1% | 35.3% | 4.08% (active) | 17% | 12.5% | 50.1% | 58.5% | 5.92% (active) | 60.1% | 18.3% | 17.1% | 52.4% | 2.21% (active)
Cc1cc(Cl)cc(CN(Cc2ccccc2)Cc2c(O)ccc3ccccc23)c1O | 93.6% | 104% | 95.7% | 92.3% | 104% | 83.7% | 83% | 98% | 103% | 115% | 98.1% | 101% | 96.7% | 100% | 109% | 90.8% | 104% | 103% | 100% | 104%
COC(=O)CCc1cc(O)c2c(c1)[C@@H](C(=O)OC)[C@H](c1ccc(O)c(O)c1)O2 | 76.5% | 102% | 98.3% | 54.3% | 107% | 79.8% | 51.8% | 98% | 93.9% | 104% | 95% | 26.2% | 66.8% | 78.8% | 88.5% | 74.1% | 84.7% | 74.5% | 85.6% | 32.5%
